High-throughput results (PubChem)
mHTT CaM bind – mHTT-calmodulin interaction abrogation; P42858; AlphaScreen His-mHTT/GST-CaM binding, luminescence; inhibition, % at 15 µM; hit rate 3.6% among 190,000
Pf apPOL inh – Pf-apPOL DNA polymerase inhibition | Recombinant Pf-apPOL, molecular beacon fluorescence, 1.5 h | inhibition, % at 10 µM | hit rate 0.25% among 210,000
Large screens that a line does not name were inactive; ! = repeats disagree. In the library only some 3.6% were active in any assay of this set; here they are far more common. Rule as the data show it: active = inhibition above about 50%; inactive = the rest.

CNC(=O)c1cc(C)nc2ccc(F)cc12	none
O=C1C(=Cc2ccc(Br)cc2)Oc2c1ccc(O)c2CN1CCOCC1	mHTT CaM bind 56
CC(=O)Nc1ccc(S(=O)(=O)Nc2ccc(Oc3ccccc3)cc2)cc1	mHTT CaM bind 87
COc1ccc(N2CC(c3nnc(NC(=O)c4ccc(Cl)cc4)o3)CC2=O)cc1 (stereo not drawn)	none
CC12CC(NC(=O)N1c1cccc(C(F)(F)F)c1)c1ccccc1O2 (stereo not drawn)	none
C[C@H](c1ccccc1)N1C[C@H](COCc2ccccc2)Oc2cc(N3CCC[C@@H]3CO)ccc2S1(=O)=O	none
COc1ccccc1NCC(O)Cn1c(C)c(C)c2ccccc21 (stereo not drawn)	mHTT CaM bind 59.0
COCCCN1C(=O)CCc2c(C)nc(-c3ccncc3)nc21	none
Cc1ccccc1-c1cc2c(c3c1ccn3C)C1CCC2O1 (stereo not drawn)	none
CC(C)CCNC(=O)C1(C)CCc2ccccc2C(=O)N1CCc1c[nH]c2ccccc12 (stereo not drawn)	mHTT CaM bind 98
CC1=NN(c2ccc(S(N)(=O)=O)cc2)C(=O)/C1=C/c1ccc(O)cc1	none
COc1ccc(C2CC(c3cc(Cl)ccc3O)=NN2)cc1OC (stereo not drawn)	mHTT CaM bind 74
CS(=O)(=O)Nc1cccc2cccnc12	none
CCN(C)c1ccc(/C=C2/C(=O)N(c3ccc(Cl)cc3)N=C2C)cc1	mHTT CaM bind 70.0
COCCNC(=O)C1COC2(CCC(C)CC2)N1C(=O)c1cccc(Cl)c1 (stereo not drawn)	none
Cc1nc(N)sc1-c1csc(Nc2cccc(C(=O)O)c2)n1	none
COc1ccc(C(=O)CSc2nnc(-c3ccco3)c(-c3ccco3)n2)cc1	mHTT CaM bind 95.0
CN1C(=O)c2ccccc2C(C(=O)Nc2cccc(C(F)(F)F)c2)C1c1cccs1 (stereo not drawn)	none
Cc1cc2[nH]c(C(=O)Nc3cccc(F)c3C)c(CN3CCOCC3)c2s1	none
O=C(Nc1ccc2cn[nH]c2c1)/C(=C/c1ccccc1)NC(=O)c1ccccc1	none
O=C(CSc1nnc2c3ccccc3n(CCc3ccccc3)c2n1)N1CCOCC1	none
CCOc1ccccc1NC(=O)c1c(NC(=O)CNCC2CCCO2)sc2c1CCC2 (stereo not drawn)	none
Cn1cccc(C(=O)Nc2cccc(-c3ccc4nnc(-c5cccs5)n4n3)c2)c1=O	none
CC(C)(C)C(=O)N1CCN(Cc2ccc3c(c2)OCO3)CC1	none (no result: mHTT CaM bind)
O=C(Cn1cnc2c(-c3ccc(F)cc3)csc2c1=O)Nc1cccc(Cl)c1	none
COc1ccc(/C=C2\SC(=O)N(CN3CCCCC3)C2=O)c(OC)c1	none
Cc1c(C)n(CC(O)CNc2ccc(I)cc2)c2ccccc12 (stereo not drawn)	mHTT CaM bind 99.0
O=C(O)C1CSC(c2cccc([N+](=O)[O-])c2)N1 (stereo not drawn)	none
COC(=O)c1sc2scc(C)c2c1C	Pf apPOL inh 63.6! (no result: mHTT CaM bind)
CN1CCN(C(=O)c2cnc(-c3ccccc3)nc2N2CCSCC2)CC1	mHTT CaM bind 97.2
O=C(CC1CCN(C(=O)c2ccccc2Cl)CC1)NCc1ccccc1F	none
Fc1ccc(NCc2ccc3c(c2)OCCO3)cc1F	none
O=C(c1cccs1)N1CCN(c2ccc([N+](=O)[O-])cc2)CC1	none
O=C(Nc1cccc(Cl)c1)c1nn2c(c1Cl)NC(c1cccs1)CC2C(F)(F)F (stereo not drawn)	none
CC(C)(C)c1ccc(OCC(O)CN2CCCC2)c(C(C)(C)C)c1 (stereo not drawn)	none
CCc1ccccc1NC(=O)C1CCCN(c2cn[nH]c(=O)c2)C1 (stereo not drawn)	none
CCCCOc1ccc(C(=O)N(c2ccc(C)c(Cl)c2)C2C=CS(=O)(=O)C2)cc1 (stereo not drawn)	mHTT CaM bind 63.7
CC(=O)N1CCC2(CC1)N=C(c1ccccc1O)CC(c1ccc(C)cc1C)N2 (stereo not drawn)	mHTT CaM bind 58
O=C(O)C1Cc2c([nH]c3ccccc23)C(c2cc(Br)ccc2O)N1 (stereo not drawn)	mHTT CaM bind 56.7
O=C1NC(=S)SC1=Cc1ccc(Sc2ccc(Cl)cc2)c([N+](=O)[O-])c1	Pf apPOL inh 69 (no result: mHTT CaM bind)
CC(C)c1cc(C2CCCN2C(=O)c2cc(-c3ccc(Cl)cc3)on2)no1 (stereo not drawn)	none
COCCNC(=O)C(=O)NCCC(O)C(C)(C)C (stereo not drawn)	none
COc1ccc(-c2cn3ccn(-c4ccc(F)cc4)c(=O)c3n2)cc1	none
O=C(CCC(=O)Nc1noc2ccccc12)Nc1ccc(F)cc1	none
CC1=C(C(=O)Nc2cccc(C(F)(F)F)c2)C(c2ccccn2)C2=C(CC(C)(C)CC2=O)N1 (stereo not drawn)	none
CCN1c2cc(C)ccc2-n2cccc2C12CCN(C(=O)NC1CCCC1)CC2	mHTT CaM bind 72
CC(C)C(=O)N1CCN(c2nc3c(s2)CC(C(=O)Nc2ccccc2F)CC3)CC1 (stereo not drawn)	none
COc1ccc2c(c1)N1CCN(c3ccccc3)CC1C(C(=O)N1CCOCC1)C2 (stereo not drawn)	none
COc1ccc(C(NC(C)=O)c2cc([N+](=O)[O-])c3cccnc3c2O)cc1 (stereo not drawn)	mHTT CaM bind 100
C[C@@H]1CCC(=O)N(CC[C@H](Sc2ccccc2)c2ccccc2)CC1	none
FC(F)(F)c1cccnc1N1CCN(Cc2nc3ncccn3c2Br)CC1	none
COc1ccc(Cl)cc1NC(=O)c1c(NCc2cccn2C)sc2c1CCCC2	mHTT CaM bind 65
COc1ccc(-c2c(C#N)c(N)nc3sc(C(=O)c4ccc(C)cc4)c(N)c23)cc1	none
CC1CN(C(=O)Nc2ccccc2Cl)c2ccccc2O1 (stereo not drawn)	none
CCN1CCn2cc(C(=O)N3CCN(c4ccc(Cl)cc4)CC3)nc2C1	none
O=[N+]([O-])c1ccc(Sc2nc3ccccc3s2)nc1	none
O=C1COc2ccc(C(=O)CN3CCNCC3)cc2N1	none
CN(CC(=O)N1CCCC1)S(=O)(=O)c1ccc(Cl)cc1	Pf apPOL inh 51
Cc1ccc(N2CCN(C(=O)c3cccc4[nH]cc(CN5CCCC5)c34)CC2)cc1	mHTT CaM bind 78
COc1cccc(CNC(=O)c2c[nH]n3c(=O)c(Cc4ccc(C)cc4)c(C)nc23)c1	mHTT CaM bind 61
O=C(CCSc1ccc(Cl)cc1)Nc1nnc(COc2ccccc2)o1	none
O=C(CCC(=O)N1CC2CCCN2c2ccccc21)NCCN1CCCC1 (stereo not drawn)	mHTT CaM bind 68.3
O=C(c1cc(=O)c2ccccc2o1)N1CCc2ccccc2C1	none
O=C(NC1CC1)c1ccc(OCC2CCCN2C(=O)c2ccc(F)c(Cl)c2)cc1 (stereo not drawn)	none
Cc1nccn1CC(O)Cn1c2ccc(Cl)cc2c2cc(Cl)ccc21 (stereo not drawn)	mHTT CaM bind 99.6
O=[N+]([O-])c1cccc(C(Nc2ccccn2)c2ccc3cccnc3c2O)c1 (stereo not drawn)	mHTT CaM bind 100
COc1ccc(C2CC(=O)C3=C(C2)Nc2ccccc2NC3c2ccc(Cl)cc2)cc1OC (stereo not drawn)	none
O=C1C(=Cc2ccc(Br)cc2)Oc2c1ccc(O)c2CN1CCCC1	none
CCn1c(-c2cc(NC(=O)C3CC3)n[nH]2)cc2ccc(OC)cc21	none
COc1ccc(OCC(=O)NC2CCCCC2)cc1	none
Cc1cc2[nH]c(C(=O)Nc3c(F)cccc3F)c(CN3CCCC3)c2s1	mHTT CaM bind 56
COc1ccc(OC)c(NC(=O)c2c(NCc3ccncc3)sc3c2CCC3)c1	mHTT CaM bind 88
